# Shown are actives, neighbours in structure and some others; about 19% of the full set was active somewhere.
# IL1B secr inh: qHTS for Inhibitors of Inflammasome Signaling: IL-1-beta AlphaLISA Primary Screen. THP-1 LPS/ATP IL-1B secretion, AlphaLISA, 16 h; active compounds read low. activity change, % at 57.5 µM. actives 4.7% (n = 360,000). AID 743279, 2014; in the data active = activity change below about -50%; inconclusive = mostly about -30% to -49%
#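 THP-1 cells pretreated 1 hr with compounds (up to 57.5 uM final), then stimulated with LPS (250 ng/mL final) plus ATP (1.25 mM final); secreted IL-1B measured by AlphaLISA after 16 hr, decreased signal indicating inhibition.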
# Giardia kill: Small Molecules that selectively kill Giardia lamblia: qHTS | activity change, % at 7.66 µM, hits read low | actives 0.15% (n = 340,000) | Giardia lamblia trophozoite viability | AID 540267, 2011; in the data active = activity change below about -80%; inconclusive = between about -30% and that limit;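 also: parasites exposed to compound for two days anaerobically before the ATP read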
#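 Each well holds 100 Giardia trophozoites and compound. After two days (48 hrs) at 37 deg C in anaerobic conditions, ATP is quantified by luminescence.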
# TDP1 block: qHTS Assay for Inhibitors of Tyrosyl-DNA Phosphodiesterase (TDP1) | Tyrosyl-DNA phosphodiesterase 1 (Homo sapiens), Q9NUW8 | recombinant TDP1, AlphaScreen DNA substrate cleavage | Potency, µM (highest dose often 130 µM), for inactives: at the highest dose activity change, negative = inhibition, usual class: inhibitors | actives 0.28% (n = 350,000) | AID 485290, 2010; also: potency is read from the fitted curve at half-maximal effect; nearly all actives have a fitted effect of over 40% in size
# Target sequence (Q9NUW8 whole entry, looked up): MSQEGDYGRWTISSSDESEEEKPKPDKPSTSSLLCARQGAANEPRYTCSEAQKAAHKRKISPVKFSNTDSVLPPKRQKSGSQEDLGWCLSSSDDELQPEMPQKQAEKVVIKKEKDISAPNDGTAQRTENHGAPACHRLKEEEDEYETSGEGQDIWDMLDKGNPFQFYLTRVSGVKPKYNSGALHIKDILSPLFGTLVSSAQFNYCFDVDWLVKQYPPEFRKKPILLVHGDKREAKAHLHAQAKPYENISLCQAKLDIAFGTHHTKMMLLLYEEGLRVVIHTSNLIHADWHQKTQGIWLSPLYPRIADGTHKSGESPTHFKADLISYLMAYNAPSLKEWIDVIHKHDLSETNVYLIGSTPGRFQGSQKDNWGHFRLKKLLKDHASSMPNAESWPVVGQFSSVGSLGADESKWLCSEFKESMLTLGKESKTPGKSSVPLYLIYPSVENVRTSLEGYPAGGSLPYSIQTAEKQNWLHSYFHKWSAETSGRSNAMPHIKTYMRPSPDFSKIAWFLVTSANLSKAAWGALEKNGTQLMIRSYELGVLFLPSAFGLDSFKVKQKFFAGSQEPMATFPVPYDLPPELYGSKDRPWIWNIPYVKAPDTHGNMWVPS
#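 Recombinant human Tdp1 (E. coli-expressed, 1 nM final) preincubated with compounds 15 min at room temperature, then 5'-biotin/3'-phosphotyrosine-FITC DNA substrate (15 nM final) added for 5 min. AlphaScreen beads (10 ug/ml final) added 10 min; cleavage lowers signal.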
# ELG1 DNA repair: qHTS screen for small molecules that inhibit ELG1-dependent DNA repair in human embryonic kidney (HEK293T) cells expressing luciferase-tagged ELG1; AID 504467, 2011; Potency, µM (series often up to 46.1 µM), inactives show at the highest dose activity change, negative = inhibition, hits mostly inhibitors; actives 2.3% (n = 330,000); HEK293T ELG1-luciferase reporter, luminescence, 16 h; DNA damage induced by 5-fluorouridine; also: potency is read from the fitted curve at half-maximal effect; nearly all actives have a fitted effect of over 55% in size
#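 HEK293T cells expressing luciferase-tagged ELG1 (2,000/well) received 5-Fluorouridine plus compound or DMSO for 16 hr at 37 °C. Luciferase was read by ONE-Glo luminescence after 30 min at room temperature.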
# TDP1 cell CPT: qHTS for Inhibitors of human tyrosyl-DNA phosphodiesterase 1 (TDP1): qHTS in cells in presence of CPT | chicken DT40 Tdp1-/-;hTDP1 cells + 20 nM CPT, ATP luminescence, 48 h | Potency, µM (series often up to 46.2 µM), for inactives: at the highest dose activity change, negative = growth inhibition, hits mostly inhibitors | actives 12% (n = 420,000) | AID 686979, 2013; also: potency is read from the fitted curve at half-maximal effect; nearly all actives have a fitted effect of over 55% in size
#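 Chicken DT40 Tdp1-/- cells stably complemented with human TDP1 were seeded at 400 cells/well in medium containing 20 nM camptothecin, exposed to pin-transferred compounds, and grown at 37 °C for at least 48 hr. Viability was read as ATP luminescence.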
# TDP1 cell noCPT: qHTS for Inhibitors of human tyrosyl-DNA phosphodiesterase 1 (TDP1): qHTS in cells in absence of CPT; AID 686978, 2013; Potency, µM (doses to about 46.2 µM), for inactives: at the highest dose activity change, negative = growth inhibition, actives largely listed as inhibitors; actives 15% (n = 420,000); DT40 Tdp1-/- hTDP1 cells, no CPT, ATP luminescence, 48 h; also: potency is read from the fitted curve at half-maximal effect; nearly all actives have a fitted effect of over 55% in size
#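 Readout: luminescence from CellTiter-Glo after 30 min in the dark at RT. Cells: DT40 Tdp1-/- with stable hTDP1, 400/well. Exposure: compounds alone, ≥48 hr, 37 °C.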
# The depositor's hits bear a star; u = inconclusive; x = no result given; [ ] = another dose, or the depositor's remark. Unless noted, calls follow the shape of the dose curve; as a rule, active = well fitted curve in the direction sought with a large enough effect; inconclusive = small, poorly fitted or top-dose-only effect, or another doubt; inactive = no such curve, though single readings can be large; an effect the other way counts as inactive or inconclusive. % is scaled to controls: 0 for no effect and ±100 for the full control effect.
SMILES,IL1B secr inh,Giardia kill,TDP1 block,ELG1 DNA repair,TDP1 cell CPT,TDP1 cell noCPT
Cc1ccc(C(=O)NNC(=S)NC(=O)c2ccccc2)cc1,47,-15,x,x,18µM*,16µM*
Cc1cccc(N2CCN(C(=O)CS(=O)(=O)c3cccc4nsnc34)CC2)c1C,x,x,8%,x,16µM*,u
O=C(/C=C/c1ccc(Cl)cc1)N1CCN(c2ccccn2)CC1,-13,17,3%,10%,-14%,u
CN(C)c1cccc(NC(=O)C2(C)CC2(Cl)Cl)c1 (centres undefined),-2,0,3%,-1%,5%,-1%
C/C(=N\Nc1ccc([N+](=O)[O-])cc1)c1cccc(N)c1,-29,-11,5%,8%,u,21µM*
COc1ccc(C(=O)N2CCC3(CC2)CCN(c2cccc(-c4ccccc4)c2)CC3)cc1,x,x,x,x,0.12µM*,0.23µM*
COc1ccc(CNC(=O)c2ccc(N3CCC4(CC3)CC(c3ccc(Cl)cc3)=NO4)c(NC(=O)c3ccccc3)c2)cc1,-2,-5,x,x,-12%,-15%
CC(C)NC(=O)N1CC[C@@]2(CCCN(C(=O)c3cnccn3)C2)C1,x,x,x,x,13%,-5%
CC(=O)c1c(C)[nH]c(C(=O)COC(=O)c2cc(C)oc2C)c1C,u,16,-12%,-18%,u,2.6µM*
CCN(CC(=O)Nc1c(F)cccc1F)C(=O)c1cccc(S(=O)(=O)N2CCN(c3ccccc3)CC2)c1,-5,15,1%,u,u,u
COc1ccccc1OCc1cc(C(=O)NCc2ccc(N3CCCC3=O)cc2)no1,-11,9,2%,-5%,-13%,-7%
O=C(Nc1ccccc1Cl)c1cc(C2CCCCN2S(=O)(=O)c2ccc(F)cc2F)on1 (centres undefined),42,x,x,x,16µM*,21µM*
O=C(CSc1ccccc1)Nc1ccc(Cl)c(S(=O)(=O)N2CCOCC2)c1,-23,3,-3%,13µM*,-2%,-26%
O=C(NS(=O)(=O)c1ccc(F)cc1)O[C@@H]1C(=O)c2cc(Br)ccc2O[C@H]1c1ccc2c(c1)OCO2,x,x,9%,x,x,x
O=C(NCC1CCCO1)c1c[nH]c2ccc(S(=O)(=O)Nc3cccc(C(F)(F)F)c3)cc2c1=O (centres undefined),x,x,3%,x,u,u
Cc1cccc(N2CCN(C(=O)c3ccccc3OCc3c(C)noc3C)CC2)c1C,u,6,-7%[0.505 µM],-26%,18µM*,16µM*
Cc1c(C(=O)Nc2ccc3c(c2)OCCO3)sc2nc(-c3ccccc3)cn12,-92*,0,3%,13µM*,8.2µM*,5.8µM*
CCOC(=O)c1nnsc1N,-6,-24,7%,10%,-1%,-1%
CC(C)c1ccc(NC(=O)N2CCC(c3nc4ccccc4o3)CC2)cc1,-16,-5,1%,-19%,21µM*,18µM*
CN(C)C(=O)CNC(=O)Cc1ccccc1,x,x,x,x,-1%,2%
COc1ccc(C(=O)N/C(=C\c2cn(C)c3ccccc23)C(=O)NCCN2CCOCC2)cc1OC,-4,-3,1%,0%,-7%,-6%
COc1ccc(C(=O)c2oc3ccccc3c2NC(=O)c2cccc(OC)c2)cc1,x,x,5%[12.3 µM],x,-14%,-3%
O=C(CCN1CCCCC1=O)NC1CCCN(Cc2ccc(Cl)cc2)C1 (centres undefined),0,5,2%,u,6%,5%
O=C(/C=N/NC(=O)c1ccccc1Br)c1ccccc1,-6,29,0%,u,u,u
O=C1[C@H]2[C@@H](/C=C/c3ccccc3)N3C(=O)CN(Cc4ccccn4)C(=O)[C@@]3(Cc3ccccc3)[C@H]2C(=O)N1c1ccccc1,0,1,x,3%,1%,-4%
SMILES,IL1B secr inh,Giardia kill,TDP1 block,ELG1 DNA repair,TDP1 cell CPT,TDP1 cell noCPT
COc1cccc(CNc2ccc(F)c(Cl)c2)c1,-17,21,0%,u,-8%,-16%
CCCOc1ccc(N2CC(C(=O)NC(C)C)CC2=O)cc1 (centres undefined),12,0,-2%,u,2%,-5%
Cc1ccc(-c2cc(C(=O)NCCc3ccccc3)c3ccccc3n2)cc1C,x,x,5%,x,21µM*,u
C=CC[C@@H](Cc1ccc(F)cc1)C(=O)OC[C@H]1CCCN1C(=O)[C@@H](CC=C)CC(=O)N(CCO)Cc1ccccc1,-56*,-20,1%,-24%,15µM*,13µM*
OCCNCc1cc(Br)ccc1OCc1ccc(F)cc1,-81*,9,-5%,-25%,u,u
COc1cccc(OC(=O)c2ccccc2)c1OC(=O)c1ccccc1,3,3,x,x,u,u
COC(=O)c1ccc(C23CC4(C2)[C@H](CN(C)[C@@H]4c2ccccc2)C3c2ccc(C(F)(F)F)cc2)cc1 (some centres undefined),17,-2,11%,-8%,u,u
Cc1ccccc1S(=O)(=O)NCC1CCCO1 (centres undefined),1,-11,x,u,11%,-5%
Cc1ccc(NC(=O)c2cnn(-c3ccccc3)c2NC(=O)c2ccco2)cc1,-17,-5,-1%,-17%,13µM*,u
COc1ccc2[nH]c(=O)c(CN(Cc3ccco3)Cc3nnnn3Cc3ccccc3)cc2c1,-8,-11,7%,0%,21µM*,16µM*
COc1ccccc1C1CN(Cc2cccnc2)Cc2ccccc2O1 (centres undefined),x,x,x,x,5%[9.04 µM],-19%
COc1ccc(CNC(=O)c2ccc(N3CCC4(CC3)CC(c3ccc(Cl)cc3)=NO4)c(NC(=O)Cc3ccc(F)cc3)c2)cc1,32,-9,0%,29%,2%,-6%
Cc1ccc2c(c1)[C@@H]1CN(C)CC[C@@H]1N2S(=O)(=O)c1ccc(F)cc1,-10,5,2%,16%,u,u
Cc1ccc(S(=O)(=O)N2CCN(c3cc4c(cc3[N+](=O)[O-])n(C)c(=O)n4C)CC2)cc1,-27,15,3%,7.3µM*,u,16µM*
CCOc1cc(N2CCOCC2)c(OCC)cc1NC(=O)c1ccccc1,-18,0,-2%,u,21µM*,16µM*

# High-throughput results as filed in PubChem.
